Assay results as given in PubChem BioAssay (EPA / NIEHS).
Active and inactive are the calls of the source. How the source made its calls: active means hit-call score of the fitted dose curve at least 0.9, where 1 is the maximum; inactive means score below 0.9.

Test: CCTE_Shafer_MEA_acute_per_network_burst_spike_number_mean: CCTE's Neural Acute Assay for Average Number of Spikes in a Network Burst, Shafer Lab (AID 2284019)
Experimental: CCTE_Shafer_MEA_acute assay is conducted using Axion Biosystems 48 well microelectrode array (MEA) plates and Maestro recording system. Each well of the MEA plate contains a grid of 16 microelectrodes embedded in the culture surface. Electrically active cells, such as neurons, can be cultured over the electrodes, and electrical activity in these cells can be recorded extracellularly. The spontaneous firing of neurons is captured from each electrode on a microsecond timescale providing both temporally and spatially precise data. […] The CCTE_Shafer_MEA_acute assay uses primary cultures of rat cortical neurons. As these cultures mature over time, neural networks develop functional activity and form cohesive networks in which electrical activity can be highly coordinated. Baseline 40-minute recordings are made on days post-plating 13 or 15, followed by a secondary 40-minute recording after chemical exposure.CCTE_Shafer_MEA_acute_per_network_burst_spike_number_mean is a component of the CCTE_Shafer_MEA_acute assay. It measures the average number of spikes (action potential firings) in a network burst (temporally-clustered group of spikes across multiple electrodes) as the total number of spikes in a network burst divided by the number of network bursts during a recording in a microelectrode array (MEA) using Axion Biosystems Maestro 768 channel amplifier with the AxIS adaptive spike detector. The recordings before and after chemical treatment are used to calculate a percent change in the mean number of spikes in a network burst in each well.Data from the assay component CCTE_Shafer_MEA_acute_per_network_burst_spike_number_mean was analyzed into 1 assay endpoint. This assay endpoint, CCTE_Shafer_MEA_acute_per_network_burst_spike_number_mean, was analyzed in the negative analysis fitting direction relative to DMSO as the negative control and baseline of activity. Using a type of functional reporter, gain or loss-of-signal activity can be used to understand electrical activity.
Spontaneous activity in the cortical cultures was recorded using an Axion Biosystems Maestro 768 channel amplifier and Axion Integrated Studios (AxIS) v1.8 (or later) software. The amplifier recorded from all channels simultaneously (gain = 1200 x; sampling rate = 12.5 kHz/channel): raw signals were filtered with a Butterworth band-pass filter (300-5000 Hz), which filters out slower local field potentials leaving only fast potentials, i.e., "spikes", arising from extracellular currents associated with action potentials (Pine 2006; Wheeler and Nam 2011). On-line spike detection of filtered signals was conducted with the AxIS adaptive spike detector, using a threshold of 8x the root mean squared (rms) noise on each channel. Any electrodes with rms noise levels greater than 5 uV were grounded (e.g., no data were recorded). Once grounded, an electrode was grounded for the duration of the experiment. All recordings were conducted at 37 C. Wells were deemed usable if on the day of the exposure >/= 10 electrodes were active (defined as >/= 5 spikes/min). On DIV 13 or 15, a minimum of three wells from one cortical culture preparation were treated with each compound (0.03-40 uM). Prior to recording baseline activity, each mwMEA plate was placed in the Maestro at 37 C and allowed to sit for 20 min while firing rates stabilized. Baseline activity (40 min) was recorded before the addition of each compound. An additional 40 min of spontaneous activity was recorded in the presence of each compound. Changes in network parameters relative to baseline were assessed following compound treatment.
For `O=c1[nH]sc2ccccc12`, the outcome was “inactive”. In the case of `CN(C)C(=O)C1(N2CCCCC2)CCN(CC[C@@]2(c3ccc(Cl)c(Cl)c3)CN(C(=O)c3ccccc3)CCO2)CC1`, the AC50 is reported as 2.5 µM (active). For `CC[C@@H]1C[C@H](N(Cc2cc(C(F)(F)F)cc(C(F)(F)F)c2)C(C)=O)c2cc(C(F)(F)F)ccc2N1C(=O)OC(C)C`, the outcome was “inactive”. With `C[C@]12CC[C@@H]3c4ccc(O)cc4CC[C@H]3[C@@H]1CC[C@H]2O` the outcome was “inactive”. For `NCc1cccc(C2CCN(C(=O)c3ccc(C#Cc4ccccc4F)o3)CC2)c1`, the outcome was “inactive”. In the case of `O=C(O)c1ccccc1-n1cc(C(=O)O)c(=O)c2cc(Nc3c(F)cc(F)cc3Cl)c(Cl)cc21`, the outcome is reported as “inactive”. In the case of `CC(O)CC(C)(C)O` (stereo unspecified), the outcome is reported as “inactive”. With `CN(C[C@@H](CC[N+]12CCC(C3CCCCC3)(CC1)CC2)c1ccc(Cl)c(Cl)c1)C(=O)c1cc(C(F)(F)F)cc(C(F)(F)F)c1` the outcome was “inactive”. For `c1ccc2n[nH]nc2c1`, the outcome was “inactive”. For `COc1cccc([C@H](O)C2CCN(CCc3ccc(F)cc3)CC2)c1OC`, the outcome was “inactive”. For `Cc1cc2c(cc1C(F)(F)F)N(C(=O)Nc1ccc(Oc3cccnc3C)nc1)CC2`, the outcome was “inactive”. For `CCCCCCCCCCCCO`, the outcome was “inactive”. In the case of `CC(=O)N1CCN(c2ccc(OC[C@H]3CO[C@](Cn4ccnc4)(c4ccc(Cl)cc4Cl)O3)cc2)CC1`, the outcome is reported as “inactive”. For `CC(C)(C)c1cc(/C=C2\SC(N)=NC2=O)cc(C(C)(C)C)c1O`, the outcome was “inactive”. With `OC12N=C(c3ccccc3)SC1Cc1cc(Cl)ccc12` (stereo unspecified) the outcome was “inactive”. For `Cc1c2ccccc2c(C)c2c1ccc1ccccc12`, the outcome was “inactive”. With `CCN(Cc1cccc(S(=O)(=O)O)c1)c1ccc(C(=C2C=CC(=[N+](CC)Cc3cccc(S(=O)(=O)O)c3)C=C2)c2ccccc2S(=O)(=O)[O-])cc1` the outcome was “inactive”. For `CO[C@H]1/C=C/O[C@@]2(C)Oc3c(C)c(O)c4c(O)c(c(/C=N/N5CCN(C)CC5)c(O)c4c3C2=O)NC(=O)/C(C)=C\C=C\[C@H](C)[C@H](O)[C@@H](C)[C@@H](O)[C@@H](C)[C@H](OC(C)=O)[C@@H]1C`, the AC50 was 12.5 µM (active). For `NC(=O)c1nc(-c2cccc(-c3cc(F)ccc3OCC(F)(F)C(F)(F)F)c2)n[nH]1`, the AC50 was 0.16 µM (active). With `O=C1O[C@H]([C@@H](O)CO)C(O)=C1O` the outcome was “inactive”. For `CCCCCCCCOC(=O)c1cc(O)c(O)c(O)c1`, the outcome was “inactive”. For `Clc1ccccc1C(c1ccccc1)(c1ccccc1)n1ccnc1`, the outcome was “inactive”. In the case of `Cc1cn([C@H]2C[C@H](N=[N+]=[N-])[C@@H](CO)O2)c(=O)[nH]c1=O`, the outcome is reported as “inactive”. With `CC/C(=C(/CC)c1ccc(O)cc1)c1ccc(O)cc1` the AC50 was 5.3 µM (active). In the case of `COc1cc(C(=O)NC2CCN(C)CC2)ccc1Nc1ncc2c(n1)N(C1CCCC1)CC(F)(F)C(=O)N2C`, the AC50 is reported as 3.69 µM (active). For `CC1=CC(=O)/C(=C(/C)O)C(=O)O1`, the outcome was “inactive”. In the case of `CC(C)(c1cc(Br)c(O)c(Br)c1)c1cc(Br)c(O)c(Br)c1`, the outcome is reported as “inactive”. With `CCN(CC)C(=O)c1cc(S(=O)(=O)Cc2ccccc2)c(N2CCC(c3ccccc3)CC2)cc1N(CC)CCN(C)C` the AC50 was 1.57 µM (active). For `CN1C(=O)CC[C@H]1c1cccnc1`, the outcome was “inactive”. With `CCCCOC(=O)c1ccc(O)cc1` the outcome was “inactive”. In the case of `CN(C)c1ccc(C(=C2C=CC(=[N+](C)C)C=C2)c2ccc(N(C)C)cc2)cc1`, the outcome is reported as “inactive”.
